In PubChem BioAssay (NCATS) one finds Potency, activity change, negative = inhibition and activity, negative = inhibition data, which are given here for 15 compounds.

Assay [1] deals with Lysosomal acid glucosylceramidase (Homo sapiens) (UniProt P04062). Description: Glucocerebrosidase-p2 (AID 348; in the data active = potency below about 10 µM; also: potency is read from the fitted curve at half-maximal effect). The conditions noted are these: purified GBA, blue fluorogenic substrate, 40 min. The method in brief:
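Normal human glucocerebrosidase (0.2 nM) with blue fluorogenic substrate (80 uM final) in citrate/phosphate pH 5.9 with 10mM sodium taurocholate, 0.01% tween-20; 40 min RT, NaOH/glycine stop; fluorescence Ex 365/Em 440; AC50 from a titration from 0.6 nM upwards.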

Assay [2] is described as follows: AP1 Signaling Pathway (AID 357). Also: % is scaled to controls: 0 for no effect and ±100 for the full control effect. The note with it: ME-180 AP-1-bla reporter, EGF-induced, beta-lactamase ratio, 5 h; at 7.69 µM (top of the series) unless noted. The method in brief: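 ME-180 cells with beta-lactamase reporter under AP-1 response element, stimulated with EC50 EGF; compounds tested in titration series, 5 h at 37 °C. CCF4 substrate added 2.5 h at room temperature; 460/530 nm emission ratio gave %activity and AC50.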

In assay [3] the target is Cytochrome P450 1A2 (Homo sapiens) (UniProt P05177). Briefly: p450-cyp1a2 (AID 410; calls by dose curve; also: potency is read from the fitted curve at half-maximal effect;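 as to activity change, negative = inhibition: -100% = full effect of reference inhibitor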). The conditions noted are these: recombinant CYP1A2, luciferin-ME demethylation, luminescence; series mostly up to 11.4 µM. The method in brief:
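20nM CYP1A2, 100uM Luciferin-ME (=Km), 100mM KPO4; cpd 10 min RT; +NADPH regen, 60 min RT; stop/detect 20 min; luminescence. Normalized to furafylline 57 uM = full inhibition.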

The nature of assay [4]: NFAT Signaling Pathway (AID 444).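 Also: carbachol stimulus at about its EC50 of 1 µM final; % is scaled to controls: 0 for no effect and ±100 for the full control effect.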 The conditions noted are these: Jurkat NFAT-bla M1, carbachol, beta-lactamase ratio, 5 h; at 7.69 µM (top of the series) unless noted. The method in brief:
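Jurkat cells carrying an NFAT-driven β-lactamase reporter and co-transfected muscarinic M1 receptor were treated with compound plus carbachol (1 uM final, an EC50 level) for 5 h at 37 °C. CCF4 loading followed for 1 h at RT; 460/530 nm ratio gave %activity.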

Assay [5] is described as follows: Stat Signaling Pathway (AID 446).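 Also: ME-180 cervical cancer cells given 40 pM IL-6 alongside compound; SIE-controlled beta-lactamase reporter measured as 460/530 nm FRET emission ratio; % is scaled to controls: 0 for no effect and ±100 for the full control effect.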 The note with it: ME-180 (cervical carcinoma) SIE beta-lactamase reporter, IL-6 stimulated, 5 h; at 7.69 µM (top of the series) unless noted. The method in brief: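 FRET read-out (405 nm excitation, 460/530 nm emission) of a beta-lactamase reporter under a STAT-inducible element in ME-180 cervical carcinoma cells. Cells with compound receive 40 pM IL-6 for 5 h. Values are normalised to AC90 stimulation and AC90 JAK-inhibitor controls.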

For assay [6], the target named is Glucocorticoid receptor (Homo sapiens) (UniProt P04150). Briefly: GR-GFP Redistribution (AID 450;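 active = compounds whose dose series gives a full or clear partial fitted curve of increased nuclear translocation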; also: potency is read from the fitted curve at half-maximal effect). The note with it: U2OS GR-GFP nuclear translocation, laser cytometry, 2 h.
Assay [7] has the same target. Briefly: GR-EFC Redistribution (AID 451; calls by dose curve; also: potency is read from the fitted curve at half-maximal effect). The note with it: CHO-K1 GR-EFC translocation, beta-gal luminescence, 2 h. The method in brief:
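CHO-K1 cells stably expressing nuclear-localized β-gal enzyme acceptor and GR fused C-terminally to the enzyme donor fragment; ligand-driven nuclear translocation restores β-gal by complementation. Compounds titrated up to 46 uM final, 2 h at 37 °C; luminescence read.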

The target of assay [8] is Mitogen-activated protein kinase 10 (Mus musculus) (UniProt Q61831). Description: JNK3 AlphaScreen Assay (AID 530).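 Also: kinase came from lysate of stimulated human HepG2 cells; % is scaled to controls: 0 for no effect and ±100 for the full control effect.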 The note with it: JNK3 lysate, c-Jun phosphorylation; series mostly up to 11.4 µM. The method in brief: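 Biotinylated GST-cJun(1-79) served as substrate for JNK3 in HepG2 lysates stimulated with IL-1beta and TNF-alpha. ATP was 10 uM final, pH 7.6. Ser73 phosphorylation was quantified by AlphaScreen (680 nm excitation).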

The target of assay [9] is 3',5'-cyclic-AMP phosphodiesterase 4B (Homo sapiens) (UniProt Q07343). Briefly: qHTS Assay for Inhibitors of PDE-IV (AID 607; active = well fitted activation curve with a large enough effect in the main read-out, with a control signal flat, not every such curve was filed as active; also: % of control where 0% means no effect). The note with it: HEK293 ACTOne CNG channel cells, membrane potential fluorescence; series mostly up to 22.9 µM. The method in brief:
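Cell-based read-out of cAMP via a modified cyclic nucleotide-gated channel and membrane potential dye (535/590 nm) in HEK293 cells expressing PDE4 endogenously. Compounds tested up to 22.9 uM final; 100 uM RO 20-1724 reference.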

Structures are written as SMILES. Values without a mark were called inactive. Records with an inconclusive call do not appear. Calls of active or inactive are those of the source. Unless noted, calls follow the shape of the dose curve; as a rule, active = well fitted curve in either direction with a large enough effect (not every such curve was filed as active); inconclusive = small, poorly fitted or top-dose-only effect, or another doubt; inactive = flat fitted curve, though single readings scatter. Residues, ends and D or L forms follow the SMILES beside them.

Sequence of Lysosomal acid glucosylceramidase (Homo sapiens) (P04062 whole entry, looked up): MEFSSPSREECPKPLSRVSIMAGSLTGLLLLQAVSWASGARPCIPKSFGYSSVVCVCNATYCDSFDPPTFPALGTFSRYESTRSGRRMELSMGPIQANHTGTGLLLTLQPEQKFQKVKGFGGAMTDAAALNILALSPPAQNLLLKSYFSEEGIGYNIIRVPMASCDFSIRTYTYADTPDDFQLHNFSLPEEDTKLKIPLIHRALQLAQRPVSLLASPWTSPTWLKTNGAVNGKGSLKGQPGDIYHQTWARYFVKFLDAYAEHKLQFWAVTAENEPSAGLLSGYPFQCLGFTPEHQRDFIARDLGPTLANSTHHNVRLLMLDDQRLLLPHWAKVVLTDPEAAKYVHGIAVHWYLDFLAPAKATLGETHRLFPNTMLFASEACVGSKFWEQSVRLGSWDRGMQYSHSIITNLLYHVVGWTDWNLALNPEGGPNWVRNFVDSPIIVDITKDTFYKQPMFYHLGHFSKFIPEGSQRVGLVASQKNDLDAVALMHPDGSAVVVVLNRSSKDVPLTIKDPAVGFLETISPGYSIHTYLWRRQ
Sequence of Glucocorticoid receptor (Homo sapiens) (P04150 whole entry, looked up): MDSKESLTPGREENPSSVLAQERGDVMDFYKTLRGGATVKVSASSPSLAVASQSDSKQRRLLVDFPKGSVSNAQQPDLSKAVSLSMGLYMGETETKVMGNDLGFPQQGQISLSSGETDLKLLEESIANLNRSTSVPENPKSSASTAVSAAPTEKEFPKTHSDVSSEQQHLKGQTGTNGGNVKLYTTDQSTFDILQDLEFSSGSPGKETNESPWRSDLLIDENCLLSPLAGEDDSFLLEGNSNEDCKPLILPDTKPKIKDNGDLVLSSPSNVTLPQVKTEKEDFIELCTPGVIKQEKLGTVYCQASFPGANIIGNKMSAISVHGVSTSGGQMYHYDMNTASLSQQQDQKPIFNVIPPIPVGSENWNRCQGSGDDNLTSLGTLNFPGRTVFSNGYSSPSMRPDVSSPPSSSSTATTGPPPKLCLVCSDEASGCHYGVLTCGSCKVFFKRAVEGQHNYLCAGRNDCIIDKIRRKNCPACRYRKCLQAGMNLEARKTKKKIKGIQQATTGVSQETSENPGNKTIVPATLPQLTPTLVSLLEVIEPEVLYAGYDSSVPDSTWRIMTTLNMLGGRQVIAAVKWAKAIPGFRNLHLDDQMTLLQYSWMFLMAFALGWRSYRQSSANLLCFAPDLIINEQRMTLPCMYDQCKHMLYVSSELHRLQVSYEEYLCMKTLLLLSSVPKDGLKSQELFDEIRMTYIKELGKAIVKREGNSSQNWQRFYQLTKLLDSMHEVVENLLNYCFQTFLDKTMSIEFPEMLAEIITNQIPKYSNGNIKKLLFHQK
Sequence of Cytochrome P450 1A2 (Homo sapiens) (P05177 whole entry, looked up): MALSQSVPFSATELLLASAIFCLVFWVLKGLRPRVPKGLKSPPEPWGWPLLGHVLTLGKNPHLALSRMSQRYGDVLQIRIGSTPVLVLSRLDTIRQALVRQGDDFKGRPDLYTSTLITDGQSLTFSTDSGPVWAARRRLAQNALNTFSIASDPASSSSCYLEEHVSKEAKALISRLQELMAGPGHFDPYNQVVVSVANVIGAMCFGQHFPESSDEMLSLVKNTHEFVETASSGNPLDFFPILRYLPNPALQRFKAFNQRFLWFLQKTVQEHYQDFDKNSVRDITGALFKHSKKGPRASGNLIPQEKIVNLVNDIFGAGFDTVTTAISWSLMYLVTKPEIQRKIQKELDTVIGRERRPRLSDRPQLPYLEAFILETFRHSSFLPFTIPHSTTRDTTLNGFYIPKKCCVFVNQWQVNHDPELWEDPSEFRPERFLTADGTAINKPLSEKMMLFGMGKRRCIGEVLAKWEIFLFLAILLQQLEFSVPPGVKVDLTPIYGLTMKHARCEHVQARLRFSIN
Sequence of 3',5'-cyclic-AMP phosphodiesterase 4B (Homo sapiens) (Q07343 whole entry, looked up): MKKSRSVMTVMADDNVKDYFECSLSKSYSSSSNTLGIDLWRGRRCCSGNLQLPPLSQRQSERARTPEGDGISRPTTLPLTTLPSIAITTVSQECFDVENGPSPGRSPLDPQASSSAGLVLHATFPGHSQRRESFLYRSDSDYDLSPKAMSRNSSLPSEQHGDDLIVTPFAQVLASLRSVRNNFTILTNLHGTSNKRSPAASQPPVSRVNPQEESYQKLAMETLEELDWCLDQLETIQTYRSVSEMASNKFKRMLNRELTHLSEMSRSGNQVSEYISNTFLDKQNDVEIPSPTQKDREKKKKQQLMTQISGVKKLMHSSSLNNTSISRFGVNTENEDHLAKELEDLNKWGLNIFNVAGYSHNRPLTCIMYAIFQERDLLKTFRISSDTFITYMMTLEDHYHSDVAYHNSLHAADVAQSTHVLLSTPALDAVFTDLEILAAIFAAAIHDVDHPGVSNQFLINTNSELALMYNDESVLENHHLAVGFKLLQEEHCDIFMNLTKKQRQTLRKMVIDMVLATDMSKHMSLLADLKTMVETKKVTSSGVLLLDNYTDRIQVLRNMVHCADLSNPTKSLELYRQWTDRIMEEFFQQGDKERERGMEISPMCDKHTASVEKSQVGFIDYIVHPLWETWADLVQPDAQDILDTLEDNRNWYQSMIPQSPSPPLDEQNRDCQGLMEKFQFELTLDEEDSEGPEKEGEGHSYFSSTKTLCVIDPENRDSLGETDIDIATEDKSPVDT

Take `C[C@H](CN(C)C)C(=O)c1ccccc1C(=O)O`: the results for the Potency in assay [1], in [6] and in assay [7] were more than 11.4 µM, more than 46 µM and more than 9.22 µM, respectively. For the same compound, the results for the activity change, negative = inhibition in assay [2] and in [4] were -1.25% and -1.83%, respectively. The Potency result in assay [3], in assay [8] and in assay [9] was “inactive” each time. Also, the activity, negative = inhibition in assay [5] is 14.8%.
As to `CN(CC(=O)O)Cc1oc(CO)cc(=O)c1O`, the values for the Potency in [1], in [6] and in assay [7] were more than 11.4 µM, more than 46 µM and more than 9.22 µM, respectively. The activity change, negative = inhibition in [2] is 6.02%; in [4] it was 10%. Besides, the Potency result in assay [3], in [8] and in [9] was “inactive” in each case. The activity, negative = inhibition in [5] is 5.1%.
On to `Cc1cc2nc3[nH]c4c(Cl)cc(Cl)cc4c3nc2cc1C`, for which the Potency in assay [1] was more than 11.4 µM; in assay [3] it was 631 nM (active); in assay [6] it was more than 46 µM; in assay [7], more than 9.22 µM. Moreover, the activity change, negative = inhibition in [2] was -14%; in assay [4], 11.6%. For the same compound, the activity, negative = inhibition in assay [5] was -5.45%. The Potency result in assay [8] and in assay [9] was “inactive” in each case.
As to `NCC(=O)N[C@H](CO)C(=O)O` (HELM PEPTIDE1{G.[dS]}$$$$V2.0), the Potency in assay [1] is more than 11.4 µM; in assay [6], more than 46 µM; in [7], more than 9.22 µM. The activity change, negative = inhibition in assay [2] was 12.3%; in assay [4], -7.28%. Further, the Potency result in assay [3], in assay [8] and in assay [9] was “inactive” in each case. In addition, the activity, negative = inhibition in [5] is 10.1%.
For the compound `N[C@H](C(=O)O)[C@@H](O)c1cnc[nH]1`, the results for the Potency in assay [1], in [6] and in assay [7] were more than 11.4 µM, more than 46 µM and more than 9.22 µM, respectively. For the same compound, the activity change, negative = inhibition in assay [2] was 6.1%; in assay [4] it was -4.22%. In addition, the Potency result in assay [3], in [8] and in [9] was “inactive” throughout. Also, the activity, negative = inhibition in assay [5] is 2.54%.
In the case of `CCOc1ccccc1Nc1ccc(N)cc1S(=O)(=O)O`, the Potency in [1] was more than 11.4 µM; in [6], more than 46 µM; in assay [7], more than 9.22 µM. Also, the activity change, negative = inhibition in assay [2] is 6.02%; in [3] it was -12.6% [at 2.29 µM]; in [4], -5.87%. In addition, the activity, negative = inhibition in [5] is -1.52%. In addition, the Potency result in assay [8] and in assay [9] was “inactive” in each case.
As for `OCCCNc1ncnc2[nH]ncc12`, the Potency in assay [1] is more than 11.4 µM; in assay [3] it was 6310 nM (active); in [6], more than 46 µM; in assay [7], more than 9.22 µM. The activity change, negative = inhibition in [2] was 7.33%; in assay [4] it was 0.588%. For the same compound, in assay [5], the activity, negative = inhibition was -7.35%. The Potency entry in assay [8] and in [9] was “inactive” in each case.
Turning to `O=C(O)c1c(-c2c3ccc(=O)cc-3oc3cc(O)ccc23)cc2ccccc2c1-c1ccccc1`, the Potency in assay [1] was more than 11.4 µM; in [6], more than 46 µM; in assay [7], more than 9.22 µM. Also, the activity change, negative = inhibition was 8.03% in [2], -17.6% [at 2.29 µM] in assay [3] and 2.16% in assay [4]. The activity, negative = inhibition in assay [5] is 3.5%. In addition, the Potency entry in assay [8] and in [9] was “inactive” throughout.
For the compound `CCN(CC(=O)O)CC(=O)O`, the results for the Potency in assay [1], in [6] and in assay [7] were more than 11.4 µM, more than 46 µM and more than 9.22 µM, respectively. Further, the activity change, negative = inhibition is -0.0102% in assay [2] and 0.338% in assay [4]. Further, the Potency result in assay [3], in assay [8] and in [9] was “inactive” throughout. For the same compound, the activity, negative = inhibition in assay [5] was 13.7%.
Take `O=CN1CCN(C[C@H](O)CN2CCCCC2)CC1`: the values for the Potency in assay [1], in assay [6] and in assay [7] were more than 11.4 µM, more than 46 µM and more than 9.22 µM, respectively. Also, the activity change, negative = inhibition in assay [2] was 9%; in assay [3] it was -17.6% [at 2.29 µM]; in [4], -4.36%. In addition, the activity, negative = inhibition in assay [5] was 8.12%. In addition, the Potency entry in assay [8] and in [9] was “inactive” in each case.
As to `O=[N+]([O-])c1nccn1C[C@H](O)CN1CCCCC1`, the figures for the Potency in [1], in [6] and in assay [7] were more than 11.4 µM, more than 46 µM and more than 9.22 µM, respectively. Moreover, the figures for the activity change, negative = inhibition in assay [2] and in [4] were 21.1% and 0.912%, respectively. Further, the Potency result in [3], in assay [8] and in assay [9] was “inactive” throughout. The activity, negative = inhibition in assay [5] is 6.06%.
Consider `O=C(O)c1cc(=O)[nH]c(SCc2ccccc2)n1`, for which the Potency in assay [1] is more than 11.4 µM; in assay [6], more than 46 µM; in assay [7], more than 9.22 µM. Besides, the activity change, negative = inhibition in [2] was 12.1%; in assay [4] it was -27.5%. Further, the Potency result in [3], in assay [8] and in assay [9] was “inactive” in each case. In addition, the activity, negative = inhibition in assay [5] was 0.79%.
In the case of `N=C(N)SCCc1ccncc1`, the Potency in [1] is more than 11.4 µM; in [6] it was more than 46 µM; in assay [7], more than 9.22 µM. Further, the activity change, negative = inhibition is 3.09% in [2], -17.8% [at 2.29 µM] in assay [3] and -0.295% in assay [4]. The activity, negative = inhibition in [5] is 3.81%. The Potency entry in assay [8] and in assay [9] was “inactive” in each case.
As for `Cc1ccc(N=Nc2ccc(N)cc2C)c(S(N)(=O)=O)c1`, the Potency was more than 11.4 µM in assay [1], 501 nM (active) in [3], more than 46 µM in [6] and more than 9.22 µM in assay [7]. Further, the activity change, negative = inhibition in assay [2] is 2.62%; in assay [4], 15.6%. The activity, negative = inhibition in assay [5] was -6.29%. Further, the Potency result in assay [8] and in assay [9] was “inactive” throughout.
For `CCC[C@H](Sc1nc(N)nc2nc[nH]c12)C(=O)O`, the Potency in assay [1] was more than 11.4 µM; in assay [6], more than 46 µM; in assay [7] it was more than 9.22 µM. Besides, the activity change, negative = inhibition was -8.03% in [2] and -19.8% in assay [4]. For the same compound, the Potency result in assay [3], in [8] and in [9] was “inactive” in each case. Also, in [5], the activity, negative = inhibition is 6.16%.
